In PubChem BioAssay (NCATS):
Inconclusive results are not listed. A call without a number means that no potency is given here. Activity calls are given as the source filed them. The call rests on the fitted dose curve; in most records, active means well fitted inhibition curve with a large enough effect; inconclusive means small, poorly fitted or top-dose-only effect; inactive means no such curve, though single readings can be large or run the other way.
Potency means the concentration at half of the fitted maximal effect.

These molecules were tested against Retinaldehyde dehydrogenase 3 (Homo sapiens) (UniProt P47895) (assay: qHTS for Inhibitors of the Aldehyde Dehydrogenase Family (ALDH1A3) Confirmatory screens (AID 2061311; further: nearly all actives have a fitted effect of over 60% in size)). Conditions: ALDH inhibition qHTS; series mostly up to 46 µM.
With O=C(CCS(=O)(=O)c1cccc2nonc12)Nc1ccc(F)cc1F the Potency was “inactive”. In the case of O=C1Cc2cc(S(=O)(=O)N3CCN(c4ccccc4)CC3)ccc2N1, the Potency is reported as “inactive”. Cc1nonc1OCCn1cc(-c2ccc(CO)o2)nn1 was tested, and the Potency was “inactive”. For Cn1cc(-c2cnc(Nc3ccncc3)c3c2CCO3)cn1, the Potency was “inactive”. With O=C(Nc1ccc([C@@H](O)[C@H]2COCC(=O)N2CCCc2ccccc2)cc1)C1CCC1 the Potency was “inactive”. CCc1nn2c(=O)c(S(=O)(=O)Nc3cccc(F)c3)c(C)nc2s1 was tested, and the Potency was “inactive”. With CCOc1ccc(NC(=O)NCCCN2CCN(c3ccc(OC)cc3)CC2)cc1 the Potency was “inactive”. In the case of COc1ccc(-c2nnc3ccc(NCCc4ccccc4)nn23)nc1, the Potency is reported as 20 µM (active). With O=C(C#Cc1ccccc1)NC1CCCc2c1cnn2-c1ccc(F)cc1F (stereo not drawn) the Potency was “inactive”. In the case of Cc1ccc(NC(=O)CSc2nc3ncccc3[nH]2)cc1F, the Potency is reported as “inactive”. With N#Cc1cccc(C(=O)Nc2ccc3c(N4CCOCC4)ncnc3c2)c1 the Potency was “inactive”. With Cc1ccc(C(=O)c2cn(Cc3cccc(F)c3)c3nc(C)ccc3c2=O)cc1 the Potency was “inactive”. For Cc1cc(=O)[nH]c(CCNc2nc(-c3ccncc3)nc3c2c(C)nn3C)n1, the Potency was “inactive”. Cc1ccc(Oc2nc3c(c(=O)n(Cc4ccccc4Cl)c(=O)n3C)n2C)cc1C was tested, and the Potency was “inactive”. With CCn1nc(-c2cccc(-c3ccnn3C)c2)nc1N(C)C the Potency was “inactive”. With Cc1cc(Br)ccc1NC(=O)CCNS(=O)(=O)c1cccc2nonc12 the Potency was “inactive”. With CC[C@H]1CN(C(=O)Nc2cccc(OC)c2)CC[C@H]1CC(=O)NCc1ccccc1 the Potency was “inactive”. CC(=O)NC(c1ccco1)c1cc(Cl)c2ccccc2c1O (stereo not drawn) was tested, and the Potency was 11.3 µM (active).
